Drawing on PubChem BioAssay, this text covers composite z-score, composite Z-score and z-score for five compounds.

Calls of active or inactive are those of the source.

One assay addresses Albumin (Bos taurus) (UniProt P02769). The experiment in a line: bovine serum albumin binders on microarray, profiling panel, artefact control for SMM control protein annotation, biochemical, small-molecule microarray, Alexa647 label, 635/667 nm fluorescence (AID 1118).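 Also: score merges 667 nm emission intensity and signal-to-noise per printed compound spot.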 Conditions: BSA-A647 binding, fluorescence 635 nm, higher = more signal.
Assay [1] in a line: small-molecule microarray binders of probe aXIP, primary screen, biochemical, NeuroSMM set, 635/667 nm fluorescence (AID 1119).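 Also: probe is the protein aXip251-270 applied at 1 µg/mL to compound-printed slides; binding of probe to printed compounds measured as 667 nm fluorescence plus signal to noise.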 To be noted: higher = more signal, called active from +8 up or from −8 down.
A short description of assay [2]: small-molecule binders of probe aNOTCH3, primary screen, biochemical, small-molecule microarray, 635/667 nm fluorescence (AID 1120).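 Also: probe is a biotin-tagged antibody raised against NOTCH3 rather than NOTCH3 protein; score merges spot fluorescence near 667 nm with spot signal to noise.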 To be noted: higher = more signal.
Assay [3] can be described thus: small-molecule binders of probe aNOTCH2, primary screen, biochemical, small-molecule microarray, 635/667 nm fluorescence (AID 1121).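 Also: score merges feature fluorescence read at 667 nm with its signal to noise.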 Conditions: higher = more signal.
The target of assay [4] is Carbonic anhydrase 2 (Homo sapiens) (UniProt P00918). Briefly: CAII small-molecule binders, profiling panel, biochemical, small-molecule microarray, Alexa647-labelled CAII (AID 1122). Conditions: CAII-A647 binding fluorescence, higher = more signal.
A short description of assay [5]: COS7 lysate on small-molecule microarray, probe aHis, 635 nm (AID 1123).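 Also: z-score combines 667nm fluorescence intensity with signal-to-noise per printed compound spot.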 Conditions: COS7 cell lysate, fluorescence, higher = more signal.
Assay [6] can be described thus: compound binding in COS7 lysate, probe aLAP1, primary screen, cell lysate, small-molecule microarray (AID 1124).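 Also: lysate comes from COS7 cells expressing LAP1 and is applied at 0.3 µg/mL; score merges spot fluorescence near 667 nm with signal-to-noise over triplicate slides.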 Conditions: probe aLAP1, fluorescence, higher = more signal.
The next assay deals with Sam68 (KHDRBS1). Briefly: Sam68 small-molecule binders, primary screen, biochemical, small-molecule microarray, 635 nm fluorescence (AID 1125).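 Also: score merges 667 nm channel intensity with signal to noise over triplicate slides.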 Conditions: small-molecule microarray binding, higher = more signal.
In assay [7] the test system is Chordin-like protein 2 (CHRDL2). The experiment in a line: CHRDL2 small-molecule binders, primary screen, biochemical, small-molecule microarray, 635 nm fluorescence (AID 1126).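 Also: printed compound slides probed with Chrdl2 protein at 4 µg/mL for 1 h at 4 C; score merges 667 nm emission intensity with signal to noise over three replicate slides.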 Conditions: small-molecule microarray binding, fluorescence 635 nm; higher = more signal.
In assay [8] the target is Concanavalin-A (Canavalia ensiformis) (UniProt P02866). The experiment in a line: ConA small-molecule binders, primary screen, artefact control for SMM control protein annotation, biochemical, small-molecule microarray, Alexa647 label, 635 nm (AID 1127).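 Also: z combines 667 nm emission intensity with signal-to-noise across three replicate slides.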 To be noted: ConA-A647 binding fluorescence, higher = more signal.
Assay [9] in a line: anti-His antibody binders, primary screen, artefact control for SMM control protein annotation, biochemical, small-molecule microarray, 635 nm fluorescence (AID 1128).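 Also: score merges feature fluorescence with signal-to-noise for each printed compound spot.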 To be noted: anti-His Alexa647 antibody binding, higher = more signal.
The test system of assay [10] is Human papillomavirus type 1a E7 protein (residues 1-88). The experiment in a line: HPV1a E7 small-molecule binders, primary screen, biochemical, small-molecule microarray, residues 1-88, 635 nm (AID 1129). To be noted: small-molecule microarray binding, fluorescence 635 nm; higher = more signal.
For assay [11], the target named is Focal adhesion kinase 1 (Homo sapiens) (UniProt Q05397). The experiment in a line: small-molecule microarray binders of FAK, primary screen, biochemical, 635/667 nm fluorescence, BSA, DTT (AID 1130).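 Also: composite of spot emission at 667 nm and signal to noise over triplicate slides.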 Conditions: PTK2 binding, 635 nm fluorescence, higher = more signal.
The subject of assay [12] is Fibrinogen (Alexa647-labelled). Briefly: fibrinogen binders on compound microarrays, profiling panel, artefact control for SMM control-protein annotation, biochemical, small-molecule microarray, 635/667 nm fluorescence (AID 1131).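 Also: z-score merges 667 nm fluorescence with per-spot signal-to-noise over triplicate slides.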 Conditions: fibrinogen-A647 binding fluorescence, higher = more signal.
The target in assay [13] is Follistatin (Homo sapiens) (UniProt P19883). The experiment in a line: follistatin binders on small-molecule microarrays, primary screen, biochemical, small-molecule microarray, 635/667 nm fluorescence (AID 1132). Conditions: FST binding, 635 nm fluorescence, higher = more signal.
Assay [14] has as its target Fibroblast growth factor 2 (Homo sapiens) (UniProt P09038). Briefly: FGF2 binders on small-molecule microarrays, primary screen, biochemical, small-molecule microarray, 635/667 nm fluorescence (AID 1133). Conditions: small-molecule microarray binding, FGF2, fluorescence 635/667; higher = more signal.
Assay [15] in a line: mitochondrial membrane potential change in A549 cells, profiling panel, cell-based, JC-1 fluorescence, basal, 24 h, 100 nL (AID 1138).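 Also: A549 lung adenocarcinoma cells under basal conditions with no added stimulus; test concentration not given here.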 To be noted: higher = more signal.
The subject of another assay is Lefty1. Briefly: Lefty1 binders on small-molecule microarrays, primary screen, biochemical, small-molecule microarray, 635/667 nm fluorescence (AID 1139). Conditions: small-molecule microarray binding, fluorescence 635/667; higher = more signal.
The subject of assay [16] is wheat germ agglutinin (Triticum aestivum), Alexa647-labelled. Briefly: wheat germ agglutinin binders on compound microarrays, profiling panel, artefact control for SMM control-protein annotation, biochemical, small-molecule microarray, 635/667 nm fluorescence (AID 1140).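 Also: score merges 667 nm feature emission with signal to noise over triplicate slides.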 To be noted: WGA-A647 binding, 635 nm fluorescence, higher = more signal.
Assay [17] deals with Luciferin 4-monooxygenase (Photinus pyralis) (UniProt P08659). The experiment in a line: firefly luciferase enzyme inhibitors, primary screen, biochemical, luminescence, purified enzyme, 2006 set (AID 1141).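 Also: cell-free assay with purified firefly luciferase at 100 ng per well in PBS; test concentration not given here.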 To be noted: SteadyGlo luminescence, 30 min, higher = more signal, called active from +8 up or from −8 down.
Sequence of Luciferin 4-monooxygenase (Photinus pyralis) (P08659 whole entry, looked up): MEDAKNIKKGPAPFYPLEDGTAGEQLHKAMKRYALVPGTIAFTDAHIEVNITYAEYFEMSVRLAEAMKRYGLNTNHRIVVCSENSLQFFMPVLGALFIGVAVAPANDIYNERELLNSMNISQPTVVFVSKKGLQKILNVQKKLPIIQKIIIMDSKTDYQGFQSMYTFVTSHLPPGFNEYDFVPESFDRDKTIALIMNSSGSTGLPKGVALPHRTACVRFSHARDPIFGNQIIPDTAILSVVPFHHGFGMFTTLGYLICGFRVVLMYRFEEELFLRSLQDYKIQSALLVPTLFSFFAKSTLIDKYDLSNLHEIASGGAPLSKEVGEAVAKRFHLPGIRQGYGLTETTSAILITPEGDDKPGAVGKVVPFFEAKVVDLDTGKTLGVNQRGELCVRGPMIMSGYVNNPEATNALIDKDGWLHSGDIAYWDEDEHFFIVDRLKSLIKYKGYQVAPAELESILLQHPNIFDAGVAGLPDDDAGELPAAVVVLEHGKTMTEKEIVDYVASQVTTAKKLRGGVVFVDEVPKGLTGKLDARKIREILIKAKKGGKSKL

Sequence of Albumin (Bos taurus) (P02769 whole entry, looked up): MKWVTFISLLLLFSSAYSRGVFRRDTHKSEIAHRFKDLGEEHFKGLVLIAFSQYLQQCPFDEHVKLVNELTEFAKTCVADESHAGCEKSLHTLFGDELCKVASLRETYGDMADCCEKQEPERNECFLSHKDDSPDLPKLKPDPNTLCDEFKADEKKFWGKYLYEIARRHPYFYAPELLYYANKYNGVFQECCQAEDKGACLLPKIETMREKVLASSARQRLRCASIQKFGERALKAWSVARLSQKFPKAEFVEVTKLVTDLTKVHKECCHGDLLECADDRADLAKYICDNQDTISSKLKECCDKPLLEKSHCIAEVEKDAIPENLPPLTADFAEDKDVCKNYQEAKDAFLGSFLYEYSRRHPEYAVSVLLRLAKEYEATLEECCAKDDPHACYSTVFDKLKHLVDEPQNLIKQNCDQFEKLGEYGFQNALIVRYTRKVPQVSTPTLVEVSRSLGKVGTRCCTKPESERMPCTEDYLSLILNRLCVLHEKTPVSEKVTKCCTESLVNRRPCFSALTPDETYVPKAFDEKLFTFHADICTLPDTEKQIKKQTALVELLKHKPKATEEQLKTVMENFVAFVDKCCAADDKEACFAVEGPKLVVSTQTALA
Sequence of Fibroblast growth factor 2 (Homo sapiens) (P09038 whole entry, looked up): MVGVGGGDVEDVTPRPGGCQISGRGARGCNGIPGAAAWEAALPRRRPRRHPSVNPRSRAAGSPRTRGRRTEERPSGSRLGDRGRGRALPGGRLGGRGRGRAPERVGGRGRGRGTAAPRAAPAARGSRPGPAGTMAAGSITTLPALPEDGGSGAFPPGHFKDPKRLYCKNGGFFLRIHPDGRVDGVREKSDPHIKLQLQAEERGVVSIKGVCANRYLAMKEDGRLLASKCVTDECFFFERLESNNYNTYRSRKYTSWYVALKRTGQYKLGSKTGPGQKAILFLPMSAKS
Sequence of Concanavalin-A (Canavalia ensiformis) (P02866 whole entry, looked up): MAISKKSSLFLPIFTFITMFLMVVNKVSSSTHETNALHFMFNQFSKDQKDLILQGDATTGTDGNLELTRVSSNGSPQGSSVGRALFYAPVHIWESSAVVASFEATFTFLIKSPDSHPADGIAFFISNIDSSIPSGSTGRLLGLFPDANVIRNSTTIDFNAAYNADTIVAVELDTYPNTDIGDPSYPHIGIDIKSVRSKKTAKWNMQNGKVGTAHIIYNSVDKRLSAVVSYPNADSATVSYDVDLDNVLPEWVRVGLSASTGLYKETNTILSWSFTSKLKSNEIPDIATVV
Sequence of Focal adhesion kinase 1 (Homo sapiens) (Q05397 whole entry, looked up): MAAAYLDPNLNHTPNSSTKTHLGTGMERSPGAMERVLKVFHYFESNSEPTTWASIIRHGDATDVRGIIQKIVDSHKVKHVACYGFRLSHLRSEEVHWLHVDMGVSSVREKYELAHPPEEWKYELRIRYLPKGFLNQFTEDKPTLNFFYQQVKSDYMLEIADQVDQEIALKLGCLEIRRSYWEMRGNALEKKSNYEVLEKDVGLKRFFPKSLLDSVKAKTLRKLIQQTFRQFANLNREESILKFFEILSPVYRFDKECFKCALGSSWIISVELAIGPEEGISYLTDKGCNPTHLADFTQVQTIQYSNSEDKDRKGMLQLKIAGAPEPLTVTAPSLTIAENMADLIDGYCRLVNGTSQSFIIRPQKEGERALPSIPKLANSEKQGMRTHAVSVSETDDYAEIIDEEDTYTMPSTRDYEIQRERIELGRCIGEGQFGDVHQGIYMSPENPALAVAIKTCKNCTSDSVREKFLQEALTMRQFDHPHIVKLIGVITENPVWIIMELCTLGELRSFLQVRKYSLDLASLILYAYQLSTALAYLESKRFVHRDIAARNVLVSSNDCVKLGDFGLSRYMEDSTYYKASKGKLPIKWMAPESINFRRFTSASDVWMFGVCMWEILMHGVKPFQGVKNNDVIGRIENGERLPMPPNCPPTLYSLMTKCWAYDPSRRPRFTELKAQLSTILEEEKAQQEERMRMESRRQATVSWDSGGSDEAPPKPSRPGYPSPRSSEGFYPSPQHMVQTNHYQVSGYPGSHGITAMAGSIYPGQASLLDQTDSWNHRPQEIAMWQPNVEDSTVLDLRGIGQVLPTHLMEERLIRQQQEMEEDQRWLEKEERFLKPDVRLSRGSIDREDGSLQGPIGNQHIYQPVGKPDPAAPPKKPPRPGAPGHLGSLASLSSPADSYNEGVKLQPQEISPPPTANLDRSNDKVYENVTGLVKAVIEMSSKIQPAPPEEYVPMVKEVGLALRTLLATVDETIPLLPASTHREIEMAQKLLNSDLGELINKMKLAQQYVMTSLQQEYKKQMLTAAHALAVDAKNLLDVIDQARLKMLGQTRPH
Sequence of Follistatin (Homo sapiens) (P19883 whole entry, looked up): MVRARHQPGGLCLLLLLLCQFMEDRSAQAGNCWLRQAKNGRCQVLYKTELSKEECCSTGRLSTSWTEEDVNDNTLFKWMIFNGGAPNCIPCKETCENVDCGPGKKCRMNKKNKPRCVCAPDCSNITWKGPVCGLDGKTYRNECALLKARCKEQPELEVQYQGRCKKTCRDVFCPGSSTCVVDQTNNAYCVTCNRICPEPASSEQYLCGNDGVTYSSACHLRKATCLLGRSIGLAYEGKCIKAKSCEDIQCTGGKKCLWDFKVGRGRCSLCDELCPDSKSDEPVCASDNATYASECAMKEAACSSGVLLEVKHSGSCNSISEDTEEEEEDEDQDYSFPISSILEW

Consider `COc1ccc([Si](C)(C)[C@@H]2[C@@H](CCO)O[C@]3(C(=O)N(Cc4ccccc4)c4ccc(NC(=O)[C@H](C)O)cc43)[C@H]2C)cc1`, for which the composite z-score in the assay with Albumin (Bos taurus) is 0.0962; in assay [2] it was 0.147; in assay [3] it was -0.106; in [4], 0.377; in assay [5], 1.2; in [6], 0.515. Further, the composite z-score is 1.29 in the assay with Sam68 (KHDRBS1); 0.448 in assay [7]; 1.14 in [8]; 0.888 in assay [9]; 1.21 in [10]; 1.04 in assay [11]. Moreover, the composite z-score in [12] amounted to 0.851; in [13], 1.2; in assay [14] it was 0.462; in the assay with Lefty1 it was 1.29; in [16], 0.417. For the same compound, the composite Z-score in [1] was -0.0289 (inactive). The results for the z-score in assay [15] and in [17] were -0.955 and 0.265 (inactive), respectively.

Consider `Cc1ccc(S[C@]2(C(=O)NCc3ccccc3)CC(=O)N(C3CCCCC3)[C@@H]2c2ccc(CO)cc2I)cc1`, for which the composite z-score was 0.0863 with Albumin (Bos taurus); 0.0301 in assay [2]; -0.133 in assay [3]; 0.459 in assay [4]; 2.13 in [5]; 0.658 in assay [6]. Moreover, the composite z-score in the assay on Sam68 (KHDRBS1) is 1.23; in assay [7], 0.338; in [8], 1.14; in [9], 0.731; in assay [10], 0.872; in assay [11] it was 0.25. Moreover, the composite z-score in [12] was 0.773; in assay [13] it was 0.382; in assay [14], 0.904; in the assay on Lefty1 it was -0.0294; in [16], 0.68. Further, in assay [1], the composite Z-score is -0.0202 (inactive). Moreover, the z-score is 1.3 in [15] and -0.421 (inactive) in [17].

With `O=C(NCCN1CCOCC1)[C@@H]1c2ccccc2C(=O)N(C2Cc3ccccc3C2)[C@H]1c1ccc(CO)cc1`, the composite z-score is 0.268 with Albumin (Bos taurus); -0.223 in assay [2]; 0.0129 in assay [3]; 0.498 in [4]; 0.866 in [5]; 1.77 in [6]. For the same compound, the composite z-score in the assay on Sam68 (KHDRBS1) was 1.01; in assay [7] it was -0.419; in assay [8] it was 0.466; in assay [9], 3.03; in [10] it was 1.08; in assay [11] it was 0.306. Moreover, the composite z-score in assay [12] is 0.739; in [13], -0.506; in assay [14], 0.082; in the assay on Lefty1, -0.724; in assay [16] it was -0.0583. In addition, the composite Z-score in [1] was -0.27 (inactive). Also, the z-score was 2.55 in [15] and -1.16 (inactive) in assay [17].

For the compound `CCC1=C2CN(Cc3ccccc3)[C@@H](C(=O)Cc3ccccc3)C2C=CCC1` (stereo not given in full), the composite z-score is 0.912 with Albumin (Bos taurus); 0.0293 in assay [2]; -0.149 in assay [3]; 0.679 in [4]; 1.58 in assay [5]; -0.186 in assay [6]. Further, the composite z-score was 0.169 with Sam68 (KHDRBS1); -0.263 in assay [7]; 0.351 in [8]; 0.797 in assay [9]; -0.0353 in [10]; -0.383 in assay [11]. Also, the composite z-score in assay [12] amounted to 0.666; in assay [13] it was 0.578; in assay [14], 0.0052; in the assay on Lefty1, 0.352; in assay [16] it was 0.557. Also, the composite Z-score in [1] was -0.496 (inactive). The z-score was -1.22 in [15] and 0.313 (inactive) in assay [17].

For `COc1ccc([Si](C)(C)[C@@H]2[C@@H](CCO)O[C@]3(C(=O)N(Cc4ccccc4)c4ccc(N5CCOC5=O)cc43)[C@H]2C)cc1`, the composite z-score is 0.279 with Albumin (Bos taurus); -0.0647 in assay [2]; -0.102 in [3]; 0.324 in assay [4]; 0.747 in assay [5]; 0.294 in [6]. For the same compound, the composite z-score in the assay with Sam68 (KHDRBS1) is 1.32; in assay [7], 0.127; in assay [8], 0.816; in assay [9] it was 0.515; in [10] it was 1.11; in assay [11], -0.0211. The composite z-score was determined as 0.661 in [12]; 0.36 in assay [13]; 0.19 in [14]; 0.49 with Lefty1; 0.896 in assay [16]. Also, the composite Z-score in assay [1] was 0.774 (inactive). In addition, the z-score in assay [15] is -0.771; in assay [17], 0.6 (inactive).
